Hit rate of the full screen: of about 75,000 compounds, about 15 (0.02%) were called active. Another 3% or so got no clear call; they are omitted. Many of the other results were omitted from the sample, so actives are more common in it than they were. Values without a mark were called inactive. The call rests on the fitted dose curve; in most records, active means well fitted inhibition curve with a large enough effect in the main read-out, with a control signal flat (not every such curve was filed as active); inconclusive means small, poorly fitted or top-dose-only effect, or a change in a side signal; inactive means flat fitted curve, though single readings scatter.
These molecules were tested against Caspase-7 (Homo sapiens) (UniProt P55210) (assay: qHTS Assay for Allosteric/Competitive Inhibitors of Caspase-7). Conditions: recombinant caspase-7, Ac-DEVD-AFC fluorescence rate; series mostly up to 57.5 µM; activity change, negative = inhibition: at the top concentration.
Text: NIH Molecular Libraries Screening Centers Network [MLSCN]
NIH Chemical Genomics Center [NCGC]
PI Name: Dr. James Wells,
Dr. Enrique Perez-Paya, Dr.Janice Williams, Dr. Dennis Wolan, a person
The caspases (Cysteine Aspartyl Protease) comprise a related family of 14 dimeric proteases that are critical mediators of apoptosis (programmed cell death) and inflammation. The caspases represent an important class of drug targets for stroke, ischemia, cancer and inflammatory diseases. […] One goal of this project was to identify compounds that act as allosteric inhibitors via stabilizing the procaspase form of the enzyme. Previous work in Well's laboratory has shown that such allosteric inhibitors can be identified and these act by binding at the dimer interface of enzyme (Hardy, Lam et al., 2004).
The biochemical assay was configured using purified caspase 7 at a high enzyme concentration to promote formation of the homodimers and thus facilitate the identification of allosteric inhibitors. The overall goal was to identify reversible inhibitors with better drug-like properties than the currently available set of aspartyl-containing peptidomimetics that covalently bind the active site. Caspase 7 was assayed using the profluorescent substrate Ac-DEVD-AFC. After initiation of the assay with substrate the plates were rapidly read using an automated robotic system (Kalypsys, Inc.) to maintain consistent timing. A kinetic mode of detection was used where the initial rate was collected (estimated final product formation was ~10%). Compounds were screened as a concentration-titration series that ranged from 57 uM to 0.7 nM. Below is the protocol used for caspase 7.
NCGC Assay Protocol Summary:
Caspase 7 was prepared in buffer (50 mM HEPES pH 7.5, 50 mM KCl, 200 mM NaCl, 10 mM DTT, 0.1% CHAPS) at a concentration of 66.6 nM and 3 uL was dispensed to all wells using black solid Kalypsys 1536-well plates. 20 nL of DMSO containing compounds was added using a pin-tool (Kalypsys Inc.) to columns 5-48. Then 20 nL of DMSO solution from a control plate was added to columns 1-4. Controls were: Column 1, 16 point titration with each concentration in duplicate (1:1 dilutions in DMSO; final starting concentration was 57 uM) of the caspase 7 inhibitor Ac-DEVD-CHO (Alexis Biochemicals); Column 2, a 16 point titration with each concentration in duplicate of the free AFC fluorophore prepared in DMSO (Alexis Biochemicals), final starting was 40 uM; Column 3 neutral (DMSO only) control; Column 4: DMSO alone, to serve as a negative control (no substrate was added). Then 1 uL of 20 uM the substrate Ac-DEVD-AFC (Alexis Biochemicals) prepared in the same buffer was dispensed to all wells except columns 2 and 4 and the plates were immediately transferred (< 1 min) to the Viewlux. The plates were then exposed using 405 nm excitation/520 nm emission filters for 4 sec and read at 20 sec intervals for 3 min. Final enzyme concentration was 50 nM and the final substrate concentration was 5 uM.
Concentration-response curves were fitted to the data calculated from slope of the linear regression of fluorescent intensity versus time (the rate). The concentration-effect curves were then classified based on curve quality (r2), response magnitude and degree of measured activity. […] Inconclusive compounds had appreciable concentration-dependent effects on both the measured rate and the interpolated basal fluorescence intensity at the start of the reaction but where the basal fluorescent intensity was marginal (e.g. < 10-fold). Inconclusive compounds also encompass highly fluorescent compounds (>100-fold increases in fluorescent intensities values relative to controls) where artificial concentration-dependent decreases in the rate occurred at high compound concentrations due to fluorescent interferences.
Keywords: Caspase 7, proteases, profluorescent, MLSMR, MLSCN, NIH Roadmap, qHTS, NCGC
Potency means the concentration at half of the fitted maximal effect.
Wherever activity change, negative = inhibition is given: % of control where 0% means no effect.

Caspase-7 (Homo sapiens), sequence (P55210 24-198 limits assumed): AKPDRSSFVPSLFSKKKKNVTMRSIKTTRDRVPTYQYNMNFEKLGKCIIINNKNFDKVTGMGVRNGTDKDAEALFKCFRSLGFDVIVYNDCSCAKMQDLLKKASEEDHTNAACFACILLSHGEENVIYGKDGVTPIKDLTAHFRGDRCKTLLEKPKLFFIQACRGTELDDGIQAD
Caspase-7 (Homo sapiens), sequence (P55210 207-303 limits assumed): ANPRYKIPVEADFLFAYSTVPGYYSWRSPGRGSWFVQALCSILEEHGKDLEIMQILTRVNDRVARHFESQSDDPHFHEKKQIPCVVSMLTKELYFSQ

Row | SMILES | activity change, negative = inhibition | Potency
1 | CCOc1cc(C(=S)N2CCOCC2)ccc1O | -0.0185% | –
2 | Cc1cccc2c3c(ccc12)C1=C(C(=O)C3=O)C(C)CO1 (configuration not stated) | -21.5% | –
3 | OCCCNCc1ccccn1 | 0.29% [at 11.5 µM] | –
4 | COC(=O)c1ccc(C23CC4(C2)[C@H](CN(Cc2cccnc2)[C@@H]4c2ccccc2)C3c2ccc(Cl)nc2)cc1 (some centres not stated) | -1.86% | –
5 | O=C(Oc1cc(OC(=O)c2ccccc2)c2c(c1)OC(c1ccc(OC(=O)c3ccccc3)c(OC(=O)c3ccccc3)c1)[C@@H](OC(=O)c1ccccc1)C2)c1ccccc1 (some centres not stated) | 1.49% | –
6 | C=C1C([C@@]2(C)C(OC(C)=O)CC(=O)O[C@@](C)(COC(C)=O)C2CC(=O)OC)C(OC=O)C(OC(=O)C(O)C(C)CC)[C@]2(C)C(c3ccoc3)CC(=O)C12O (some centres not stated) | 0.439% | –
7 | Cn1c(N)c(C(=O)COC(=O)c2cc(C(F)(F)F)nc3c(C(F)(F)F)cccc23)c(=O)n(C)c1=O | 1.07% | –
8 | COc1ccc(C2CC(=O)c3c(O)cc(OC4OC(COC5OC(C)C(O)C(O)C5O)C(O)C(O)C4O)cc3O2)cc1O (configuration not stated) | 0.477% | –
9 | CN(C)CCSS(=O)(=O)O | -1.05% [at 11.5 µM] | –
10 | CC(C)C(=O)N1CCN(CCN=CC2=C(O)CC(c3ccco3)CC2=O)CC1 (configuration not stated) | -3.14% | –
11 | O=C(O)c1c(Br)c(Br)c(Br)c(Br)c1C1c2ccc(O)cc2Oc2cc(O)ccc21 | – | 3.98 µM (active)
12 | CC1(C)OC2CO[C@]3(COS(N)(=O)=O)OC(C)(C)OC3C2O1 (some centres not stated) | -0.982% | –
13 | CN(C)CCCCNC(=O)c1ccc(Cc2nc3ccccc3[nH]2)cc1 | -0.141% | –
14 | COc1ccc(S(=O)(=O)N(C)CC(=O)Nc2ccc3c(c2)OCCO3)cc1OC | -0.767% | –
15 | COc1ccc(N2C(=O)C3CCCN3C2c2cc(OC)c(OC)cc2OC)cc1 (configuration not stated) | -1.73% | –
16 | O=C(c1cccs1)N1CCN(Cc2ccc3c(c2)OCO3)CC1 | 1.48% | –
17 | C[C@H]1CC[C@H](C(=O)O)N[C@@H]1c1ccc(C#Cc2ccccc2)cc1 | 1.78% [at 11.5 µM] | –
18 | CCOC(=O)C1CCN(C(=O)COc2cc(C)c(Br)c(C)c2)CC1 | -3.71% | –
19 | CN(CCOc1ccc(CC2SC(=O)NC2=O)cc1)c1ccccn1 (configuration not stated) | 1.57% | –
20 | COc1cccc(OCC(O)CN2CCN(CCO)CC2)c1 (configuration not stated) | 0.0001% | –
21 | CCN1CCN(C(=O)c2ccccc2N(C)S(=O)(=O)c2ccc(C)cc2)CC1 | -1.87% | –

Row | SMILES | activity change, negative = inhibition | Potency
22 | Cc1ccc2nc(S(=O)(=O)O)[nH]c2c1 | -1.75% | –
23 | CCOC(=O)Cn1c(=O)oc2cc(S(=O)(=O)N(C)Cc3ccco3)ccc21 | -0.862% | –
24 | O=C(c1cccnc1NCc1ccccc1)N1CCOCC1 | -1.76% | –
25 | O=C(CSc1nc2ccccc2o1)N1CCN(c2ccccc2)CC1 | -0.235% | –
26 | CCOC(=O)N1CCN(C(=O)CNC(=O)Cc2ccc(Cl)cc2)CC1 | -4.36% | –
27 | O=C(OCc1nnc(-c2ccccc2)o1)c1ccc2c(c1)C(=O)N(CCc1ccccc1)C2=O | -1.28% | –
28 | Cn1c(=O)cc(SCC(=O)N2CCN(C(=O)c3ccco3)CC2)c2ccccc21 | 0.0908% | –
29 | O=C(O)C(O)[C@@](O)(Cc1ccc(O)cc1)C(=O)O (some centres not stated) | 0.744% | –
30 | CC(=O)Oc1c2c(c3c(c1CC=C(C)C)O[C@@]14C(=CC5CC1C(C)(C)OC4(C/C=C(\C)C(=O)O)C5=O)C3=O)OC(C)(CCC=C(C)C)C=C2 (some centres not stated) | -23.4% | –
31 | COc1ccc(CCN=C2SCC(=O)N2C)cc1OC | -1.75% | –
32 | Cc1cnc(C(=O)OCC(=O)Nc2ccc(Cl)cc2Cl)cn1 | 0.963% | –
33 | COc1c2c(cc3occ(-c4ccc5c(c4)OCO5)c(=O)c13)OC(C)(C)C=C2 | -5.41% | –
34 | CCCOc1ccc2c3c(c(=O)oc2c1OCCC)CCC3 | -4.43% | –
35 | O=C(CSc1nc2ncccc2[nH]1)Nc1ccc2c(c1)OCCO2 | 0.658% | –
36 | c1ccc2cc3[nH]c(CN4CCCCC4)nc3cc2c1 | 0.392% | –
37 | Cc1noc(C)c1CSc1nc2cc(S(=O)(=O)N3CCOCC3)ccc2o1 | 3.09% | –
38 | CCc1ccc(CCC(=O)Nc2ccc(S(N)(=O)=O)cc2)o1 | 0.82% | –
39 | CC(=O)Nc1ccc(NC(=O)CN2CCCC(C)C2)c(Cl)c1 (configuration not stated) | -0.338% | –
40 | CC(=O)N(CN1C(=O)C2CC=CCC2C1=O)c1cccc(Cl)c1 (configuration not stated) | -16.2% | –
41 | Cc1ccc(N(CC(O)CN2CCCC2)S(=O)(=O)c2ccccc2)cc1 (configuration not stated) | -0.0894% | –
42 | CCOc1cc(S(=O)(=O)NC2CC(C)(C)NC(C)(C)C2)ccc1F | -0.319% | –

Row | SMILES | activity change, negative = inhibition | Potency
43 | COC(=O)[C@@H]1C[C@@]2(O)[C@H](O)[C@H](O)[C@H](O)C[C@H]2N1Cc1ccc(C(C)(C)C)cc1 | -0.0221% | –
44 | C/C(=N\O)C1(C)N(O)C(C)(C)C(c2ccc(Br)cc2)=[N+]1[O-] (configuration not stated) | 0.703% | –
45 | COc1ccc(OC)c2[nH]c(=O)c(CCNC(=O)C(C)(C)C)cc12 | -0.648% | –
46 | Cc1cccc(NC(=O)CSc2nnc(CCCCCNC(=O)OC(C)(C)C)o2)c1C | -0.868% | –
47 | N#CCC(=O)NC(=O)NCC1CC1 | -1.24% | –
48 | CC1(C)OC2CC(=O)OC[C@@]23C1CC(=O)[C@]1(C)C3CC[C@@]2(C)C(c3ccoc3)OC(=O)C3O[C@@]321 (some centres not stated) | -1.5% | –
49 | Cc1nn2c3cc(N4CCOCC4)ccc3nc2c2ccccc12 | 0.94% | –
50 | CCCCCCCCCc1ccc(OCCOCCOCCOCCOCCOCCOCCOCCOCCO)cc1 | -6.3% | –
51 | COc1cc(OC)c2c(c1Cl)OC1(C2=O)C(O)=CC(=O)CC1C (configuration not stated) | -1.66% | –
52 | C/C=C(/C)C(=O)OC1Cc2c(ccc3ccc(=O)oc23)OC1(C)C (configuration not stated) | 1.54% | –
53 | COC1[C@H](OC(N)=O)C(O)[C@H](Oc2ccc3c(O)c(NC(=O)c4ccc(O)c(CC=C(C)C)c4)c(=O)oc3c2C)OC1(C)C (some centres not stated) | -0.537% | –
54 | COc1ccc(CCC(=O)c2c(O)cc(OC3OC(CO)C(O)C(O)C3O[C@@H]3OC(C)C(O)C(O)C3O)cc2O)cc1O (some centres not stated) | 0.803% | –
55 | Cc1ccccc1Nc1nnc(C)c(=O)[nH]1 | -0.782% | –
56 | Cc1csc(-c2nc3ccccc3n2C)n1 | 0.971% | –
57 | COc1ccc(N2C(=O)CN=C2Nc2cccc(C)c2C)cc1OC | -9.88% | –
58 | CC(C)(O)CCC(O)[C@@](C)(O)C1CC[C@]2(O)C3=CC(=O)C4CC(O)C(O)C[C@]4(C)C3CC[C@]12C (some centres not stated) | 2.51% | –
59 | Cc1oc(C)c(C(=O)NCCCC(=O)O)c1C(=O)NCCCC(=O)O | 0.635% | –
60 | CC1CCc2c(sc(NC(=O)c3ccc(Cn4cc(Br)cn4)o3)c2C(N)=O)C1 (configuration not stated) | -12.6% | –
61 | CC(C)CN1CCc2nc(-c3ccccc3)c3c(c2C1)COC(C)C3 (configuration not stated) | -0.41% [at 11.5 µM] | –
62 | COc1ccc(CC(=O)Nc2nc3n(n2)C(c2ccccc2)CC(=O)N3)cc1OC (configuration not stated) | 0.956% | –

From PubChem BioAssay AID889 (National Center for Advancing Translational Sciences (NCATS), 2007)
